# Compound activity: PubChem BioAssay, several laboratories
# This is a sample that favours compounds with a hit; in the whole collection about 1.5% have one here.
# ARNT TACC3 PPI – disruptors of human ARNT/TACC3 interaction; AlphaScreen His-ARNT PAS-B/GST-TACC3 binding, luminescence; TACC3 fragment carries E629A point mutation; actives 0.66% (n = 390,000); inhibition, % at 9.99 µM; Q9Y6A5; AID 623870;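 active means mean inhibition of replicates at least 50% and at least half of replicates each reaching 50%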;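 further: 0% = complete ARNT plus TACC3 wells and 100% = ARNT alone without TACC3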
# Rin1 Abl inh – human Rin1-Abl interaction inhibition; P00519+Q13671; TR-FRET Rin1/Abl binding, biochemical; inhibition, % at 7.35 µM; actives 0.4% (n = 360,000); AID 588664; in the data active means inhibition above about 5%, passing the limit was not always enough
# sPLA2-III inh – Blocks human group III sPLA2 activity | QFRET BODIPY PC-A2 liposome hydrolysis, fluorescence | inhibition, % at 12.2 µM | actives 0.56% (n = 370,000);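 active means inhibition above mean plus 3 SD of compounds lying within the high and low control bounds, cut at about 19% in these data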;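 further: 0% = median of test compound wells and 100% = no enzyme DMSO wells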
# AI-2 QS modul – modulates the Vibrio harveyi AI-2 quorum sensing system; actives 0.4% (n = 300,000); activity change, % at 7.5 µM; Vibrio harveyi JMH597 AI-2 luminescence/OD600 ratio, 9 h; hits give low values; strain lacks LuxN and CqsS sensors; 0 = neutral-control median; in the data active means activity change below about -75%, passing the limit was not always enough;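 further: luminescence divided by OD600 gain over 9 h not by final OD600 alone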
# Rin1-Abl confirm – confirmation of inhibitors of human Rin1-Abl interaction; actives 49% (n = 1,300); TR-FRET Rin1-Abl binding, purified proteins; shares compounds with Rin1 Abl inh; inhibition, % at 7.35 µM
# GFP quench – GFP fluorescence interference artifact; shares compounds with Rin1 Abl inh; inhibitors/quenchers counterscreen; inhibition, % at 6.75 µM; actives 8.5% (n = 1,300);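 further: ABL1-eGFP fusion protein alone without its partner RIN1-SBP; 0% = protein with vehicle and 100% = wells lacking protein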
# GFP quench DR – quenches GFP in dose response, Rin1-Abl counter-screen | shares compounds with Rin1 Abl inh | GFP fluorescence interference/quenching counterscreen | IC50, µM | 230 tested, under 10 active | AID 602182; call rule not given here;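 further: ABL1-eGFP fusion protein alone without its RIN1 binding partner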
# The depositor's hits bear a star; x = no result given. Unless noted, no stated cut-off is given here; in the data, active means inhibition above about 6.5%; inactive means the rest.
SMILES,ARNT TACC3 PPI,Rin1 Abl inh,sPLA2-III inh,AI-2 QS modul,Rin1-Abl confirm,GFP quench,others
CC(=O)Nc1ccc2nc(-c3ccccn3)[nH]c2c1,x,-4,2,13,x,x,
COc1ccc(C(=O)c2ncc(C(F)(F)F)cc2Cl)cc1,3,2,-1,20,x,x,
CN(C(=O)c1ccc(NC(=O)Cc2cccc(NC(=O)C3CCN(C(=O)C4CCCCC4)CC3)c2)cc1)C1CC1,-1,14*,1,x,26*,-1,GFP quench DR=>67
CC(=O)N(C)C[C@H]1Oc2ncc(-c3cncnc3)cc2C(=O)N([C@H](C)CO)C[C@H]1C,33,x,x,x,x,x,
COc1cccc(C(c2c(C)[nH]n(-c3ccccc3)c2=O)c2c(C)[nH]n(-c3ccccc3)c2=O)c1OC,4,6.4*,-8,14,0,-2,
CC(C)C1Cc2[nH]c(=S)[nH]c(=O)c2C(c2ccc(F)cc2)O1 (stereo not drawn),x,-4,4,x,x,x,
Cc1[nH]c(=O)[nH]c1C(=O)CCCCC(=O)O,0,89*,17,22,98*,0,GFP quench DR=>68
CCCSc1nnc(CSc2nc(C)cc(C)n2)n1C,2,20*,1,22,15*,3,
O=C(CCCSc1nc2ccccc2[nH]1)N1CCN(c2ccccc2)CC1,3,7.0*,-4,17,7.1*,2,
CCOC(=O)C1CCN(C(=O)Nc2ccc(NC(=O)C3CCN(C(=O)OCC)CC3)cc2)CC1,-2,14*,5,42,11*,0,
c1ccn(CCc2ccncc2)c1,-7,7,2,x,x,x,
C[C@@H]1CCCCO[C@H](CN(C)C(=O)CCC(F)(F)F)[C@H](C)CN([C@@H](C)CO)C(=O)c2cc(NS(=O)(=O)c3ccc(F)cc3)ccc2O1,13,x,x,x,x,x,
COC(=O)c1ccc(CNCC(=O)Nc2ccc(C(=O)OC)cc2)cc1,x,-2,-4,10,x,x,
CCC(=O)N1C[C@@H](C)[C@H](OC)CN(C)C(=O)c2ccc(NC(=O)c3cc(C)on3)cc2OC[C@@H]1C,-3,x,x,x,x,x,
C=CCn1c(SCC(=O)Nc2cc(C)on2)nnc1C1COc2ccccc2O1 (stereo not drawn),-4,4,-4,26,x,x,
CCN(CC)CCNC(=O)c1ccc(NC(=O)c2cccc(S(=O)(=O)Nc3ccc(C)cc3)c2)cc1,x,4,-20,2,x,x,
CC=Cc1ccc2n(c1=O)C[C@H]1[C@H](CO)[C@@H](C(=O)NCc3ccc(F)cc3)N(CC)[C@@H]21 (mixture of isomers),-3,x,x,x,x,x,
Cc1ccccc1S(=O)(=O)N[C@H]1CC[C@H](CCNS(=O)(=O)c2cccc(F)c2)O[C@H]1CO,9,x,x,x,x,x,
O=C(Nc1cccc(-c2nnc(-c3ccco3)o2)c1)c1ccccc1,-1,10*,-4,-3,-2,-2,
C[C@@H]1CN([C@@H](C)CO)C(=O)c2cc(NS(=O)(=O)c3ccc(Cl)cc3)ccc2O[C@@H]1CN(C)Cc1ccc(-c2ccccc2)cc1,-1,x,x,x,x,x,
CCOc1ccc(CN(C)C(=O)c2ccc(NC(=O)CC3SC(N4CCCC4)=NC3=O)cc2)cc1 (stereo not drawn),-3,10*,-18,13,5,-2,
CCCC(=O)Nc1ccc2c(c1)C(=O)N(C)[C@H]1CC[C@@H](CC(=O)NC3CCCC3)O[C@@H]1CO2,-6,x,x,x,x,x,
CC(=O)c1cccc(N(CC(=O)NC2CCCC2)C(=O)c2ccc(C)s2)c1,-6,7.5*,0,8,-1,-1,
C=CCC(=O)N1CCCC(C(=O)c2ccc(Cl)cc2)C1 (stereo not drawn),-7,6.9*,12,13,0,0,
CC1(c2nnc(-c3ccc(F)cc3)o2)CC(c2cccnc2)=NO1 (stereo not drawn),1,1,-6,12,x,x,
SMILES,ARNT TACC3 PPI,Rin1 Abl inh,sPLA2-III inh,AI-2 QS modul,Rin1-Abl confirm,GFP quench,others
O=C1CC=Nc2ccc([N+](=O)[O-])cc21,x,15*,8,x,-2,-1,
O=C(NC(NC(=S)Nc1ccccc1C(=O)O)C(Cl)(Cl)Cl)c1ccco1 (stereo not drawn),31,7.0*,-1,21,0,1,
COc1cc2nc(Nc3ccc(F)cc3)nc(N)c2cc1OC,20,14*,-3,15,16*,0,
COc1ccc(OC)c(CN2CCN(S(=O)(=O)c3ccc(NC(C)=O)cc3)CC2)c1,0,10*,-6,4,1,0,
C[C@@H]1CN([C@@H](C)CO)C(=O)Cc2cc(NC(=O)Nc3ccccc3)ccc2O[C@H]1CN(C)C(=O)Nc1ccc(C(F)(F)F)cc1,6,x,x,x,x,x,
CC1(C)Cc2nc3sc4c(=O)[nH]cnc4c3cc2CS1,-1,45*,0,40,41*,0,GFP quench DR=>68
O=C(c1ccc2c(c1)OCO2)N1CCN(c2ncccn2)CC1,25,5.3*,2,2,-1,-3,
CC1(C(=O)Nc2ccccc2)Cc2c(-c3cccc(C(N)=O)c3)ccnc2O1 (stereo not drawn),x,14*,-3,x,15*,-1,
C[C@@H]1CN([C@H](C)CO)S(=O)(=O)c2ccc(-c3cccnc3)cc2O[C@H]1CN(C)C(=O)CN(C)C,2,x,x,x,x,x,
CCOC(=O)N1CCN(C(=O)CSc2nnc(Cc3cccn3C)n2CCc2ccccc2)CC1,-8,5.7*,-13,18,-1,-1,
CCNS(=O)(=O)c1ccc(CCC(=O)O)cc1,-1,8.8*,-1,18,-1,1,
CC(C)NC(=O)Nc1ccc2c(c1)C(=O)N([C@@H](C)CO)C[C@H](C)[C@H](CN(C)S(=O)(=O)c1ccc(F)cc1)OCCCC[C@@H](C)O2,2,x,x,x,x,x,
COc1ccccc1CN1C[C@@H]2C[C@@H](c3ccc4nsnc4c3)N3CCC[C@@]23C1=O,-6,22*,9,35,25*,0,GFP quench DR=>68
CCOC(=O)c1sc(N/N=C/c2ccccc2)nc1C,1,1,1,10,x,x,
CCOC(=O)c1ccc(NC(=O)CSc2nc3cccnc3n2C)cc1,-5,9.9*,10,3,6,-1,
Cc1ccccc1CSCC(=O)NC(=O)NCc1ccco1,0,-2,12,4,x,x,
CN1C(=O)c2cc(NC(=O)c3ccc(F)cc3)ccc2OC[C@@H]2O[C@H](CC(=O)N3CCOCC3)CC[C@@H]21,-10,x,x,x,x,x,
CC(C)C#Cc1ccc2c(c1)O[C@@H](CN(C)Cc1cccnc1)[C@H](C)CN([C@@H](C)CO)S2(=O)=O,3,x,x,x,x,x,
